High-throughput results (PubChem)
Rows were chosen to be rich in hits. Some 21% of all compounds tested hit in one or more screens of this group.
DRD3 antagonist: antagonists of human D3 dopamine receptor | 2.5% of 360,000 active | D3R cells, DiscoveRx beta-arrestin luminescence, antagonist mode; active compounds read low | max response, negative = inhibition, % | AID 652054; in the data active means max response below about -50%; inconclusive means no clear call, values can overlap the other calls
Target sequence (P35462 whole entry, looked up): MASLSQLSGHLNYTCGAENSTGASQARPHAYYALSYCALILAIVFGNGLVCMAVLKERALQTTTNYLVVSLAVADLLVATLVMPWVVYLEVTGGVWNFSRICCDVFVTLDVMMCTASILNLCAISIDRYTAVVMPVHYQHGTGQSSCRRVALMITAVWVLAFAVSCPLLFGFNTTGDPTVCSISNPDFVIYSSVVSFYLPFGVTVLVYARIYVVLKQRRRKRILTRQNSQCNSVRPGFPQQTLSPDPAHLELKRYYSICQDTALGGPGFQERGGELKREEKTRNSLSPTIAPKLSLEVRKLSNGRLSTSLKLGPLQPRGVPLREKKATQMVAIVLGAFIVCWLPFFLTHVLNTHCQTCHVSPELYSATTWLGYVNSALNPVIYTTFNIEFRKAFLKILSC
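Cells expressing the human receptor were seeded at 1500 cells/well, incubated overnight at 37 degrees C in 5% CO2, then exposed to library compounds with dopamine controls for 90 minutes at 37 degrees C before luminescent detection.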
TDP1 cell noCPT: qHTS for Inhibitors of human tyrosyl-DNA phosphodiesterase 1 (TDP1): qHTS in cells in absence of CPT; DT40 Tdp1-/- hTDP1 cells, no CPT, ATP luminescence, 48 h; Potency, µM (top dose mostly 46.2 µM), actives largely listed as inhibitors; 15% of 420,000 active; AID 686978, 2013; further: nearly all actives have a fitted effect of over 55% in size
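Seeded 400 DT40-hTDP1 cells/well (vehicle DMSO, no 20 nM CPT); pinned compounds; ≥48 hr at 37 °C; CellTiter-Glo luminescence as viability measure.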
D3 ag: agonists of human D3 dopamine receptor; max activation, %; P35462; D3R DiscoveRx beta-arrestin cells, luminescence, 90 min; 0.58% of 410,000 active; in the data active means max activation above about 30%
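Agonist mode: compounds and dopamine controls were applied to plated cells for 90 min at 37 degrees C after an overnight attachment at 1500 cells/well. Luminescent read-out followed 30 - 60 minutes at room temperature with DiscoveRx detection reagent.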
DT40 TDP1 CPT: DT40-hTDP1 cell growth loss with CPT. Potency, µM (highest dose often 46.2 µM), usual class: inhibitors. chicken DT40 Tdp1-/-;hTDP1 cells + 20 nM CPT, ATP luminescence, 48 h. 12% of 420,000 active; further: nearly all actives have a fitted effect of over 55% in size
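Chicken DT40 Tdp1-/- cells complemented with human TDP1, 400 cells/well, exposed to compounds plus 20 nM camptothecin for at least 48 h at 37 C; viability read as ATP content by CellTiter-Glo luminescence.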
IL1B secr inh: blocks inflammasome-driven IL-1 beta release | 4.7% of 360,000 active | activity change, % at 57.5 µM | THP-1 LPS/ATP IL-1B secretion, AlphaLISA, 16 h; active compounds read low | AID 743279; in the data active means activity change below about -50%; inconclusive means mostly about -30% to -49%
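Secreted IL-1B measured by AlphaLISA bead assay after 16 h compound exposure of THP-1 cells; compounds (final up to 57.5 uM) added 1 h before LPS (250 ng/mL) and ATP (1.25 mM) stimulation; lower signal means less secretion.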
ClpP mod: qHTS Assay for Activators of ClpP. purified B. subtilis ClpP, FRET peptide cleavage, 20 min. 1.9% of 340,000 active. Potency, µM (doses to about 57.5 µM). ATP-dependent Clp protease proteolytic subunit (Bacillus subtilis (strain 168)), P80244. AID 651965, 2013; active means well fitted falling curve with a large enough effect; inconclusive means small, poorly fitted or top-dose-only effect; inactive means no such curve, though single readings can be large or run the other way; further: the source files actives as falling curves though it sought activators and does not explain the sign; nearly all actives have a fitted effect of over 65% in size
Target sequence (P80244 whole entry, looked up): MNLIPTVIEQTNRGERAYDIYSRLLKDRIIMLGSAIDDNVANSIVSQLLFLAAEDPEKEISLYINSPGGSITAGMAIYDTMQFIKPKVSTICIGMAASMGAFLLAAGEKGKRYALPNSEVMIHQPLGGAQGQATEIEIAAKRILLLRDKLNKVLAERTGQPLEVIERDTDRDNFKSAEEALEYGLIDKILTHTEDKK
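Purified B. subtilis ClpP, 10 microg/mL final in Tris/HCl pH8 with KCl, BSA, glycerol and Tween-20, cleaved an Abz/nitrotyrosine-quenched decapeptide. Fluorescence (ex 320, em 430) was read at 0 and 20 min at room temperature. Delta was normalized to 5.8 microM ADEP and DMSO/no-enzyme controls.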
Each line names hits and unclear results; the compound was inactive in the other large screens. Unless noted, the call rests on the fitted dose curve; in most records, active means well fitted inhibition curve with a large enough effect; inconclusive means small, poorly fitted or top-dose-only effect; inactive means flat fitted curve, though single readings scatter.

Cc1ccc(N2C(=O)c3cccc4c([N+](=O)[O-])ccc(c34)C2=O)c2cccnc12	TDP1 cell noCPT 0.73µM, DT40 TDP1 CPT 0.82µM
CN1CCN(c2ccccc2NS(=O)(=O)c2ccc3c(c2)CCN3C(=O)C2CCC2)CC1	DRD3 antagonist -51.8, TDP1 cell noCPT inconclusive, DT40 TDP1 CPT 14.6µM
CCC(=O)N1CCc2cc(CNC(=O)Nc3cc(OC)c(OC)c(OC)c3)ccc21	none (no result: DRD3 antagonist, IL1B secr inh)
CCC1(C2CCN(Cc3cc4ccccc4o3)CC2)NC(=O)N(CC2COc3ccccc3O2)C1=O (stereo not given)	TDP1 cell noCPT 21µM, DT40 TDP1 CPT inconclusive (no result: DRD3 antagonist, D3 ag, IL1B secr inh, ClpP mod)
COc1ccc(N(CC(=O)Nc2cc(C)ccc2C)S(=O)(=O)c2c(C)noc2C)cc1	DT40 TDP1 CPT inconclusive
O=C(c1ccc2c(=O)n3c(nc2c1)CCCCC3)N1CCN(c2ccc([N+](=O)[O-])cc2)CC1	TDP1 cell noCPT inconclusive, DT40 TDP1 CPT inconclusive
Cc1ccccc1C(=O)Nc1cccc(-c2ccc(N3CCOCC3)nn2)c1	TDP1 cell noCPT inconclusive, DT40 TDP1 CPT inconclusive
O=C(Nc1ccc(Br)cc1)C1CCCN(S(=O)(=O)c2ccc(Br)s2)C1 (stereo not given)	TDP1 cell noCPT inconclusive, DT40 TDP1 CPT inconclusive (no result: DRD3 antagonist, IL1B secr inh)
Cc1cc(CNCCN(C)C)c(C)n1-c1cc(S(=O)(=O)N2CCOCC2)ccc1N1CCCC1	TDP1 cell noCPT 16µM, DT40 TDP1 CPT inconclusive
Cc1ccc(NC(=O)c2oc3ccc(S(=O)(=O)N4CCCCC4)cc3c2C)c(C)c1	none (no result: DRD3 antagonist, IL1B secr inh)
COc1cc2c(cc1OC)C(C)N(C(=O)C(NC(=O)c1ccccc1)C(C)C)CC2 (stereo not given)	TDP1 cell noCPT inconclusive, DT40 TDP1 CPT inconclusive (no result: ClpP mod)
COc1ccccc1N1CCN(C(=O)c2c(-c3c(F)cccc3Cl)noc2C)CC1	TDP1 cell noCPT 13µM, DT40 TDP1 CPT 23.1µM
Cc1cccc(NC(=O)c2ccccc2Br)n1	none
COC(=O)c1cc(=O)n(Cc2cccs2)c(=Nc2ccc(F)cc2)s1	DRD3 antagonist inconclusive, TDP1 cell noCPT 20.6µM, DT40 TDP1 CPT inconclusive
Cc1cccc(NC(=O)COC(=O)CSc2ccccc2)c1C	none
CCOc1ccccc1CNC(=O)CN1C(=O)CCc2cc(S(=O)(=O)N3CCCCC3)ccc21	TDP1 cell noCPT 21µM, DT40 TDP1 CPT inconclusive (no result: DRD3 antagonist, IL1B secr inh)
NC(N)=NCCCC(NC(=O)c1ccccc1)C(=O)Nc1ccc([N+](=O)[O-])cc1 (stereo not given)	DRD3 antagonist -94, IL1B secr inh inconclusive
CO[C@@H]1[C@@H](OC2OC(C)C(OC3CC(C)(O)C(OC(=O)CC(C)C)C(C)O3)C(N(C)C)C2O)[C@@H](CC=O)C[C@@H](C)C(=O)/C=C\C2O[C@H]2C[C@@H](C)OC(=O)C[C@H]1OC(C)=O (stereo not given in full)	TDP1 cell noCPT 3.2µM, DT40 TDP1 CPT 5.6µM (no result: DRD3 antagonist, D3 ag, IL1B secr inh)
CCC[C@H]1CN(c2ccccc2)C(=O)[C@@H]1CC(=O)Nc1ccc(Br)cc1	none
COc1cccc(Cn2c(=O)c(-c3ccc(F)cc3)nc3cnc(OC)nc32)c1	none (no result: DRD3 antagonist, D3 ag, IL1B secr inh, ClpP mod)
COc1ccc(OC)c(S(=O)(=O)N2CCN(CC(O)COc3ccc(C#N)cc3)CC2)c1 (stereo not given)	TDP1 cell noCPT 23µM, DT40 TDP1 CPT inconclusive (no result: ClpP mod)
CC1=NN(C(N)=S)C(=O)C1N=Nc1ccc(S(N)(=O)=O)cc1 (stereo not given)	none
COc1ccc(C(CNC(=O)c2ccccc2C)N2CCCC2)cc1 (stereo not given)	DRD3 antagonist -85
CCCCNC(=S)NNC(=O)CCn1nc(C)c(Br)c1C	DRD3 antagonist inconclusive, TDP1 cell noCPT 5.6µM, DT40 TDP1 CPT 6.3µM
Cc1occc1C(=O)Nc1cc(C(C)(C)C)on1	TDP1 cell noCPT inconclusive, DT40 TDP1 CPT inconclusive
CN(Cc1ccc(Cl)s1)C(=O)CNC(=O)CNC(=O)c1ccc(Cl)cc1Cl	IL1B secr inh inconclusive
COc1ccc(C(=O)O)c(O)c1OC	none (no result: DRD3 antagonist, D3 ag, IL1B secr inh, ClpP mod)
Cc1ccc(OCC(=O)N2CCN(c3nnc(-c4ccc(C)cc4)c4ccccc34)CC2)cc1	TDP1 cell noCPT 23µM, DT40 TDP1 CPT 16µM, IL1B secr inh -87
CC(=O)CSc1nc(N)c(C#N)c(-c2cccs2)c1C#N	TDP1 cell noCPT 13µM, DT40 TDP1 CPT 20.6µM
CCc1cccc(NC(=O)c2ccc3c(c2)c(C)c(C)n3Cc2ccc(F)cc2)c1	TDP1 cell noCPT inconclusive, DT40 TDP1 CPT 15µM, ClpP mod 20µM (no result: DRD3 antagonist, IL1B secr inh)
CC(C)C(=O)Nc1cc(-c2nc3ncccc3o2)ccc1Cl	none
CCN(C(=O)c1ccc(NC(C)=O)cc1)c1ccccc1	none
O=C(Nc1ccccc1C(=O)N1CCCCC1)c1nsc2ccccc12	TDP1 cell noCPT inconclusive, DT40 TDP1 CPT inconclusive (no result: DRD3 antagonist, IL1B secr inh)
COc1nnc(-c2ccc(N3CCCCC3)c(NC(=O)c3ccccc3Cl)c2)c2ccccc12	TDP1 cell noCPT 6.5µM, DT40 TDP1 CPT 6.5µM (no result: DRD3 antagonist, IL1B secr inh)
O=C(CCCSc1nc2ccccc2c(=O)[nH]1)c1ccccc1	TDP1 cell noCPT 15µM, DT40 TDP1 CPT inconclusive
O=C(c1ccc(S(=O)(=O)Nc2ccccc2F)cc1)N1CCN(c2ccccn2)CC1	TDP1 cell noCPT inconclusive, DT40 TDP1 CPT inconclusive
CCOC(=O)CSc1ncc(OC)c(Sc2ccc(OC)cc2)n1	none
COc1cc2ncnc(NCc3ccc4c(c3)OCO4)c2cc1OC	TDP1 cell noCPT inconclusive, DT40 TDP1 CPT inconclusive
COc1cccc(OCCSc2nc3ccccc3c(=O)[nH]2)c1	TDP1 cell noCPT 21µM (no result: ClpP mod)
